WT yeast gro inh – growth inhibition of WT strain, primary screen, mitochondrial fusion inhibitor project, WT and mutant strains, chemical genetic. AID 1362, 2008. inhibition, % at 10 µM. hit rate 2.1% among 190,000. mitochondrial fusion phenotypic screen; in the data active = inhibition above about 58%; tested in S. cerevisiae
L major viab – Leishmania major promastigote growth inhibition, primary screen | Leishmania major promastigotes, resazurin fluorescence viability | inhibition, % at 10 µM | hit rate 9% among 200,000 | AID 1063, 2008; in the data active = inhibition above about 50%;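 also: promastigotes grown with compound for 44 hours at 28 °C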
CHOP inhibitor – inhibitors of CHOP promoter induction, primary screen, cell-based, unfolded protein response, luciferase reporter. CHO-K1 CHOP-promoter luciferase, tunicamycin-induced, 15-18 h. inhibition, % at 10 µM. hit rate 3.8% among 220,000. AID 2732, 2010;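 active = compounds that reduced the stress-induced luciferase reporter signal by more than about 70% of percent inhibition, limit read from the data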;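 also: 0% = tunicamycin plus vehicle and 100% = wells without tunicamycin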
Arbovirus inh – antivirals against arbovirus infection, primary screen, cell-based, full library, 10K replicate subset. hit rate 0.37% among 200,000. arbovirus infection cell-based antiviral screen. inhibition, % at 10 µM; in the data active = inhibition above about 30%
* = called active by the depositor; / = no result given. This is a sample that favours compounds with a hit; in the whole collection about 12% have one here.

SMILES	WT yeast gro inh	L major viab	CHOP inhibitor	Arbovirus inh
CS(=O)(=O)Nc1ccc(C2=NN(C(=O)c3ccco3)C(c3ccc(F)cc3)C2)cc1 (centres undefined)	10.2	5.0	-18.2	-9.8
COC(=O)c1ccccc1NC(=O)NC1CCCCC1	/	/	8.0	/
COC(=O)c1cc(=O)n(-c2ccccc2)c(=Nc2ccccc2)s1	-22.3	87.0*	-58.3	-17.7
O=C(NC(NNc1ccc([N+](=O)[O-])cc1)(C(F)(F)F)C(F)(F)F)c1ccc(Cl)cc1	78.4*	3.6	79.3*	-20.3
COc1ccc2c(CC(=O)Nc3ccc(OC)c(NS(=O)(=O)c4ccc(F)cc4)c3)coc2c1	-24.9	57.5*	54.7	-4.7
CC(CCc1ccccc1)NC(=O)CNC(=S)N(Cc1cccs1)C1CCCC1 (centres undefined)	28.2	50.8*	14.7	-29.0
COC(=O)c1cc2ccccc2c(-c2c(OC)c(C(=O)OC)cc3ccccc23)c1OC	72.3*	44.7	27.8	-12.7
c1ccc(-c2ccc(OCCCn3cncn3)cc2)cc1	-9.5	96.2*	5.5	8.2
Cc1cc(Cl)c(OCCCN(C)C)c(Br)c1	25.1	78.7*	13.7	-9.6
CC(C)Cc1ccc(C(C)C(=O)OCC(=O)c2c[nH]c3ccccc23)cc1 (centres undefined)	69.2*	9.1	64.3	-29.2
C/C(=N\N=C(/N)SC1CC(=O)N(c2ccc(Cl)cc2)C1=O)c1cccs1 (centres undefined)	59.5*	21.7	68.7	-3.2
O=C(COC(=O)c1ncc(Cl)c(Cl)c1Cl)c1ccc(Cl)s1	-3.6	48.8	51.3	3.5
Cc1ccc(-n2c(SCC(=O)NCCN3C(=O)CSC3=O)nnc2-c2ccccc2)cc1	2.3	61.8*	-5.4	-5.8
Fc1cccc(Cc2noc(CN3CCCCC3c3ccccn3)n2)c1 (centres undefined)	-5.5	-1.0	11.4	5.9
O=C(CN1C(=O)COc2ccc(S(=O)(=O)N3CCOCC3)cc21)NCc1ccco1	/	/	-29.5	/
COc1ccccc1-c1nnc(SCC(=O)c2ccc(C3CCCCC3)cc2)n1Cc1ccco1	-14.8	24.7	24.1	-24.7
Cc1ccc2nc(NCc3ccccc3)[nH]c2c1	17.3	64.8*	/	-14.0
CCC(CO)NCc1ccc(OC2CCCC2)cc1 (centres undefined)	-4.0	85.8*	-8.8	-12.6
CC1COc2ccccc2N1C(=O)c1ccc(Cl)nc1 (centres undefined)	10.4	0.6	9.3	2.2
Cc1ccc2cc(CN(CC3CCCO3)C(=S)Nc3ccccc3)c(=O)[nH]c2c1 (centres undefined)	-13.8	13.3	-2.0	-15.0
COc1ccc(NC(=O)CSc2ccccc2)c([N+](=O)[O-])c1	19.6	-5.2	10.1	4.5
COc1ccccc1NC(=S)NC(=O)c1c(-c2ccccc2Cl)noc1C	69.5*	5.0	2.8	1.1
COC(=O)CSc1nc(N)c2c3c(sc2n1)C(c1ccccc1)SC(c1ccccc1)C3 (centres undefined)	66.9*	85.2*	-79.6	-38.4
C/C(=N\Nc1nc2ccccc2[nH]1)c1ccc(Cl)s1	31.6	89.7*	39.1	-28.9
CNC(=O)c1ccc(Nc2nnc(-c3ccc(C)c(S(=O)(=O)NCC4CCCO4)c3)c3ccccc23)cc1 (centres undefined)	-10.0	-4.1	-8.5	-8.3
SMILES	WT yeast gro inh	L major viab	CHOP inhibitor	Arbovirus inh
Cc1cc(C)c2nc(NC(=O)c3cccc(S(=O)(=O)N4CCc5ccccc54)c3)sc2c1	4.0	17.4	23.2	-1.4
COc1cccc(/C=N/NC(=O)c2c(C)nc3ccc(Br)cn23)c1O	-3.1	99.6*	68.8	-26.2
Cc1cccc(C(C(N)=O)c2ncc(C(F)(F)F)cc2Cl)c1 (centres undefined)	-26.3	-5.7	3.1	2.7
CCO[C@@H]1OC(C(=O)N2CCN(Cc3ccccc3)CC2)=C[C@H](c2csc3ccccc23)[C@H]1CCCO	14.7	30.8	20.8	-13.3
COc1cccc(C2[C@H](C)C3(CCN2C)OCCO3)c1 (some centres undefined)	-4.2	-3.0	0.1	-10.3
C=CC[N+]1(CC#Cc2ccccc2)CCCC1	14.0	-6.7	35.9	13.9
C/C(=N/NC(=O)CNS(=O)(=O)c1ccc(C)cc1)c1cccc([N+](=O)[O-])c1	7.7	-0.5	7.8	-7.7
Cc1ccc(O)c(-c2cc(C(F)(F)F)[nH]n2)c1	12.3	-6.5	19.3	10.7
O=C(c1ccc2c3c(cccc13)CC2)C1CCCN(Cc2ccncc2)C1 (centres undefined)	35.9	97.0*	60.9	-10.4
CSc1nc(N)c(C(=O)Nc2ccc([N+](=O)[O-])cc2)s1	/	/	5.2	/
CS(=O)(=O)N1CCN(c2ccc(C(=O)N3CCOCC3)cc2[N+](=O)[O-])CC1	-3.5	-1.4	7.7	4.0
CC(=O)/C=C(\C)N=Nc1c(O)[nH]c2ccccc12	/	/	-12.3	/
CCOc1ccc(CNC(=O)c2ccc(Sc3ccc(Cl)cc3)c(NC(C)=O)c2)cc1	42.5	95.2*	40.0	-23.4
CCN(CC)CCn1c(=N)n(CCOc2ccccc2)c2ccccc21	3.6	93.3*	-24.5	-28.9

Screening data: PubChem, several laboratories
